# Measured values: PubChem BioAssay (NCATS)
# “And” between values parts separate entries of the source, which are not always exact repeats. Identical values can stand only once. Records with an inconclusive call do not appear. A call without a number means that no potency is given here. The source made the active and inactive calls. Unless noted, calls follow the shape of the dose curve; as a rule, active = well fitted curve in the direction sought with a large enough effect; inconclusive = small, poorly fitted or top-dose-only effect, or another doubt; inactive = no such curve, though single readings can be large; an effect the other way counts as inactive or inconclusive.
# Experiments:
# [1] = Cell Viability - LYMP2-003 (AID 965);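 also: cells exposed to compounds for 24 h before reading; nearly all actives have a fitted effect of over 50% in size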
# In short: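 CellTiter-Glo luminescence quantified ATP loss after 24 h compound treatment of LYMP2-003 lymphoblastoid cells at 37 C. Titration series were fitted with the standard Hill equation to give AC50.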
# [2] = Cell Viability - LYMP2-004 (AID 966); also: nearly all actives have a fitted effect of over 65% in size
# In short: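 Human lymphoblastoid cells (2500/well) in complete medium were treated with compounds for 24 hr at 37 C, then intracellular ATP was measured by CellTiter-Glo luminescence. AC50 values came from Hill-equation fits of concentration-response data.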
# [3] = Cell Viability - LYMP2-011 (AID 969); also: nearly all actives have a fitted effect of over 60% in size
# In short: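 Human lymphoblastoid cells (2500/well) were plated in complete medium, preincubated 5 hr at 37 C, then exposed to compounds for 24 hr at 37 C. Intracellular ATP was read by CellTiter-Glo luminescence, and AC50 came from Hill-equation concentration-response fits.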
# [4] = Cell Viability - LYMP2-013 (AID 970); also: series mostly up to about 92 µM; nearly all actives have a fitted effect of over 55% in size
# In short: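 Human lymphoblastoid cells, 2500/well, were preincubated 5 hr at 37 C, then treated with compounds for 24 hr at 37 C in complete medium. Intracellular ATP was read by CellTiter-Glo luminescence; AC50 from Hill-equation fits of concentration-response data.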
# [5] = Cell Viability - LYMP2-017 (AID 972); also: series mostly up to about 92 µM; nearly all actives have a fitted effect of over 55% in size
# In short: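 Human lymphoblastoid cells (2500/well) were seeded in complete medium, held 5 hr at 37 C, then exposed to compounds for 24 hr at 37 C. Intracellular ATP was read by CellTiter-Glo luminescence after 30 min at room temperature, with AC50 values from Hill-equation fits.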
# [6] = Cell Viability - LYMP2-019 (AID 973); also: nearly all actives have a fitted effect of over 55% in size
# In short: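 Human lymphoblastoid cells were seeded at 2500 cells/well, preincubated 5 hr at 37 C, then exposed to compounds for 24 hr at 37 C in complete medium. Intracellular ATP was measured by CellTiter-Glo luminescence; AC50 from Hill fits.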
# [7] = Cell Viability - LYMP2-021 (AID 974);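 also: compound exposure lasts 24 hours at 37 °C; nearly all actives have a fitted effect of over 55% in size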
# In short: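 Human lymphoblastoid cells (2500/well) were preincubated 5 hr at 37 C, then exposed to compounds for 24 hr at 37 C in complete medium. Intracellular ATP was read by CellTiter-Glo luminescence; AC50 came from Hill-equation fits of concentration-response data.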
# [8] = Cell Viability - LYMP2-023 (AID 975)
# In short: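 Human lymphoblastoid cells (2500/well) were preincubated 5 hr at 37 C, then exposed to compounds for 24 hr at 37 C in complete medium. Cellular ATP was read by CellTiter-Glo luminescence, and AC50 came from Hill-equation fits.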
# [9] = Cell Viability - LYMP2-002 (AID 977); also: series mostly up to about 92 µM
# In short: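 Human lymphoblastoid LYMP2-002 cells, 2500 per well, exposed to compounds for 24 h at 37 C in complete medium; viability read as intracellular ATP by CellTiter-Glo luminescence, AC50 from Hill fits.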
# [10] = Cell Viability - LYMP2-007 (AID 979);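 also: cells exposed to compound for 24 h before reading; nearly all actives have a fitted effect of over 60% in size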
# In short: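 Human lymphoblastoid cells (2500/well) were plated in complete medium, incubated 5 hr at 37 C, then exposed to compounds for 24 hr at 37 C. Intracellular ATP was read by CellTiter-Glo luminescence after 30 min at room temperature; AC50 from Hill fits.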
# [11] = Cell Viability - LYMP2-014 (AID 983); also: series mostly up to about 92 µM; nearly all actives have a fitted effect of over 50% in size
# In short: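 Human lymphoblastoid cells (2500/well) were pre-incubated 5 hr at 37 C, then exposed to compounds in complete medium for 24 hr at 37 C. Intracellular ATP was read by CellTiter-Glo luminescence after 30 min at room temperature; AC50 from Hill fits.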
# [12] = Cell Viability - LYMP2-016 (AID 984); also: nearly all actives have a fitted effect of over 55% in size
# In short: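 Cytotoxicity was scored by luminescent ATP content (CellTiter-Glo) after 24 h compound exposure at 37 C of a human lymphoblastoid line at 2500 cells/well. Concentration-response data were fitted to the Hill equation for AC50.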
# [13] = Cell Viability - LYMP2-018 (AID 985);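 also: compound exposure lasted 24 hr at 37 °C; nearly all actives have a fitted effect of over 50% in size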
# In short: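 Human lymphoblastoid cells (2500/well) were pre-incubated 5 hr at 37 C, then exposed to compounds for 24 hr at 37 C in complete medium. Viability was read as intracellular ATP by CellTiter-Glo luminescence; AC50 values came from Hill-equation fits.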
# [14] = Cell Viability - LYMP2-020 (AID 986)
# In short: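 Human lymphoblastoid cells, 2500/well, were pre-incubated 5 hr at 37 C, then exposed to compounds for 24 hr at 37 C in complete medium. Intracellular ATP was read by CellTiter-Glo luminescence, and AC50 was derived by Hill fitting of concentration-response data.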
# [15] = Cell Viability - LYMP2-026 (AID 989); also: nearly all actives have a fitted effect of over 50% in size
# In short: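 Human lymphoblastoid cells (2500/well) in complete medium were preincubated 5 hr at 37 C, then exposed to compounds for 24 hr at 37 C. Cellular ATP was read by CellTiter-Glo luminescence; AC50 from Hill-equation fits of concentration-response data.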
# [16] = target: Retinoic acid receptor RXR-alpha (Homo sapiens) (UniProt P19793); test: qHTS assay for small molecule agonists of retinoid X receptor alpha signaling (AID 588544; calls by dose curve; also: potency is read from the fitted curve at half-maximal effect)
# [17] = qHTS assay for small molecule antagonists of retinoid X receptor alpha signaling (AID 588546); details: HEK293T RXRa-UAS-bla, beta-lactamase ratio, antagonist mode; measured here: W530 green channel, cytotoxicity proxy;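 also: cells stimulated with 9-cis-retinoic acid as agonist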
# In short: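 Beta-lactamase reporter inhibition, read as CCF4 fluorescence ratio (ex 405, em 460/530 nm) after 2 h at RT. HEK293T UAS-bla cells, 2500/well, were stimulated with 9-cis-RA at 500 or 100 nM final alongside test compound for 18 h at 37 C.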
# [18] = qHTS assay for small molecule disruptors of the mitochondrial membrane potential - 1 hr assay (AID 651754; calls by dose curve; also: nearly all actives have a fitted effect of over 35% in size)
# In short: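 HepG2 cells, attached overnight at 37C, were exposed to compound or DMSO vehicle for 1 hr at 37C, 5% CO2, then stained with Mito-MPS dye for 30 min. Red aggregate versus green monomer fluorescence reports membrane potential.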
# [19] = qHTS assay for small molecule disruptors of the mitochondrial membrane potential - 5 hr assay (AID 651755; calls by dose curve; also: nearly all actives have a fitted effect of over 40% in size)
# In short: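 HepG2 cells (2,000/well), attached overnight, exposed to compound 5 hr at 37C, then Mito-MPS dye 30 min. Fluorescence read for monomers (490/535 nm) and aggregates (540/590 nm).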
# [20] = Cell Viability - LYMP2-005 (AID 967); also: series mostly up to about 92 µM
# In short: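 LYMP2-005 human lymphoblastoid cells (2500/well) were treated with compounds for 24 h at 37 C. Intracellular ATP was then measured by CellTiter-Glo luminescence after 30 min at room temperature. AC50 values came from Hill-equation fits of qHTS concentration-response data.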
# Sequence of Retinoic acid receptor RXR-alpha (Homo sapiens) (P19793 whole entry, looked up): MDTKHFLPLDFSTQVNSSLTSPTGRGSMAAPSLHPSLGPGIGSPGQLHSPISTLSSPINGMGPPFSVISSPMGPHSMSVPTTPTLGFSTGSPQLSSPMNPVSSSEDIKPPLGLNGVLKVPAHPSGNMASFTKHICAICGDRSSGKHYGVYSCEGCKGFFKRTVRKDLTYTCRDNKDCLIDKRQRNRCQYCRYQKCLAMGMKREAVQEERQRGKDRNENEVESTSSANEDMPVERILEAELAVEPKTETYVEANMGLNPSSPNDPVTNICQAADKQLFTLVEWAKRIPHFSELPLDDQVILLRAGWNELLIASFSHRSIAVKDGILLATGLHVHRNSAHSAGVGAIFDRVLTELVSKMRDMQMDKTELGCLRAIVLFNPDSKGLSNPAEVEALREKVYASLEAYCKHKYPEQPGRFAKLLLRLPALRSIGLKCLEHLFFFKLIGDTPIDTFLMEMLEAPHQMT
SMILES,Potency [1],Potency [2],Potency [3],Potency [4],Potency [5],Potency [6],Potency [7],Potency [8],Potency [9],Potency [10],Potency [11],Potency [12],Potency [13],Potency [14],Potency [15],Potency [16],max response [17],Potency [18],Potency [19],Potency [20]
CN=C=S,inactive,inactive,inactive,inactive,inactive,inactive,inactive,inactive,inactive,inactive,inactive,inactive,inactive,inactive,inactive,inactive,-16.3% and -0.556%,inactive,inactive,–
Cc1ccccc1N,inactive,inactive,inactive,inactive,inactive,inactive,inactive,inactive,inactive,inactive,inactive,inactive,inactive,inactive,inactive,inactive,-2.57%,inactive,inactive,inactive
CCC[CH2][Sn]([Cl])([Cl])[Cl],inactive,inactive,inactive,inactive,inactive,inactive,inactive,inactive,inactive,inactive,inactive,inactive,inactive,inactive,inactive,inactive,-9.08% and -6.63%,inactive,inactive,inactive
c1nc[nH]n1,–,inactive,inactive,inactive,inactive,inactive,inactive,inactive,inactive,inactive,inactive,inactive,inactive,inactive,inactive,inactive,6.06%,inactive,inactive,inactive
C[C@]12CC[C@H]3[C@@H](CCC4=CC(=O)CC[C@@]43C)[C@@H]1CC[C@@H]2O,inactive,inactive,inactive,inactive,inactive,inactive,inactive,inactive,inactive,inactive,inactive,inactive,inactive,inactive,inactive,12.6 µM (active),–,inactive,inactive,inactive
c1ccc(-c2ccccc2)cc1,inactive,inactive,inactive,inactive,inactive,inactive,inactive,inactive,inactive,inactive,inactive,inactive,inactive,inactive,inactive,–,-7.26% and -12.6%,inactive,inactive,inactive
C=CC1CC=CCC1 (stereo not given),inactive,inactive,inactive,inactive,inactive,inactive,inactive,inactive,inactive,inactive,inactive,inactive,inactive,inactive,inactive,inactive,-1.79% and -13.7%,inactive,inactive,inactive
Cc1ccc([N+](=O)[O-])cc1C,inactive,inactive,inactive,inactive,inactive,inactive,inactive,inactive,inactive,inactive,inactive,inactive,inactive,inactive,inactive,inactive,-4.65% and -9.04%,inactive,inactive,inactive
O=NN(c1ccccc1)c1ccccc1,inactive,inactive,inactive,inactive,inactive,inactive,inactive,inactive,inactive,inactive,inactive,inactive,inactive,inactive,inactive,inactive,-5.84% and -1.3%,inactive,inactive,inactive
O=C(Cl)/C=C/C(=O)Cl,inactive,inactive,inactive,inactive,inactive,inactive,inactive,inactive,inactive,inactive,inactive,inactive,inactive,inactive,inactive,inactive,-3.67%,inactive,inactive,inactive
CC(O)CCl (stereo not given),inactive,inactive,inactive,inactive,inactive,inactive,inactive,inactive,inactive,inactive,inactive,inactive,inactive,inactive,inactive,inactive,-12.9% and -6.32%,inactive,inactive,inactive
OCC(Br)CBr (stereo not given),inactive,inactive,inactive,inactive,inactive,inactive,inactive,inactive,–,inactive,inactive,inactive,inactive,inactive,inactive,inactive,-6.01%,inactive,inactive,inactive
CCCC(=O)Cl,inactive,inactive,inactive,inactive,inactive,inactive,inactive,inactive,inactive,inactive,inactive,inactive,inactive,inactive,inactive,inactive,-5.53%,inactive,inactive,inactive
Clc1cccc(C(Cl)(Cl)Cl)n1,inactive,inactive,inactive,inactive,inactive,inactive,inactive,inactive,inactive,inactive,inactive,inactive,inactive,inactive,inactive,inactive,-2.2% and -16.3%,inactive,inactive,inactive
